The results in this text go back to PubChem BioAssay (NCATS).

Records with an inconclusive call do not appear. A number with no mark means an inactive call. The call rests on the fitted dose curve; in most records, active means well fitted inhibition curve with a large enough effect; inconclusive means small, poorly fitted or top-dose-only effect, or effect the other way; inactive means flat fitted curve, though single readings scatter.

Sequence of ATP-dependent 6-phosphofructokinase (Trypanosoma brucei brucei) (O15648 whole entry, looked up): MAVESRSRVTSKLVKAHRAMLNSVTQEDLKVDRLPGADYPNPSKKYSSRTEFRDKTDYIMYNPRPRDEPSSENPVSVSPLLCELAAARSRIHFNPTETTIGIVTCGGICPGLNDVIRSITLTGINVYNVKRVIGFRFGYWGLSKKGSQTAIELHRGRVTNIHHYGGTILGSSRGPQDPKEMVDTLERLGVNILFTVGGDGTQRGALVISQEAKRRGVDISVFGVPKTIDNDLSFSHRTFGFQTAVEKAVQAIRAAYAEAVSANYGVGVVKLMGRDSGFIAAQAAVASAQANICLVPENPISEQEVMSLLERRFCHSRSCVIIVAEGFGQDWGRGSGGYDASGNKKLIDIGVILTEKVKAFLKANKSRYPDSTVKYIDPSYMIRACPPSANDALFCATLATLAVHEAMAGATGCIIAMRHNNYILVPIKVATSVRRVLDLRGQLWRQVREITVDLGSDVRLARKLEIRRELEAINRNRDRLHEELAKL

The target in the experiment is ATP-dependent 6-phosphofructokinase (Trypanosoma brucei brucei) (UniProt O15648). The experiment can be described thus: qHTS Assay to Find Inhibitors of T. brucei phosphofructokinase: hit validation (AID 492961).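 Further: luminescence reports ADP formed as PFK phosphorylates fructose-6-phosphate with ATP.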 The conditions noted are these: T. brucei PFK, ADP-Glo luminescence; series mostly up to 51.4 µM; activity change, negative = inhibition: at the top concentration. The text has this:
NIH Molecular Libraries Probe Production Network [MLPCN] NIH Chemical Genomics Center [NCGC] Grant: 1 R03 MH092153-01 PI Name: Malcolm Walkinshaw, University of Edinburgh NCGC Assay Overview: Various species of the protozoan family Trypanosomatidae are responsible for a range of serious human diseases in tropical and subtropical areas of the world. […] Many of the disorders caused by trypanosomatids are fatal if left untreated, but most currently used drugs are inefficient and toxic. […] Oxidative metabolism involving the mitochondrial tricarboxylic acid cycle and oxidative phosphorylation are repressed in these parasites, and recent RNA interference (RNAi) experiments have shown that even partial depletion of certain individual glycolytic enzymes can lead to the death of cultured parasites. One such glycolytic enzyme, phosphofructokinase (PFK), catalyzes the formation of fructose-1,6-bisphosphate (F1,6BP) and ADP from fructose-6-phosphate (F6P) and ATP, and in many metabolic circumstances makes an important contribution to the control of flux through the glycolytic pathway. As a specific glycolytic target, PFK is particularly attractive as it catalyzes the first irreversible step in glycolysis, and structural and kinetic studies have shown very substantial and essential differences from corresponding host enzymes, allowing for the discovery of parasite-selective inhibitors. The goal of this screen is to find small-molecule inhibitors of T. brucei PFK using a biochemical assay that measures PFK activity as a function of ADP production. A luminescence-based assay for T. brucei PFK activity has been developed which uses luciferase to detect production of ADP. Traditional luciferase-based nucleotide detection reagents rely on ATP production as a direct substrate for the luciferase reaction; however, PFK catalyzes the transfer of a phosphate from ATP to F6P, resulting in the net depletion of ATP. To directly measure the ADP product of the PFK reaction, we used the ADP-Glo detection kit (Promega), which utilizes two separate reactions to 1) deplete all remaining uncatalyzed ATP and 2) convert all remaining ADP to ATP, which is then detected through a traditional luciferase-coupled reaction. Compounds were screened as a concentration-titration series that ranged from 57 uM to 0.7 nM.
NCGC Assay Protocol Summary: Substrate buffer was dispensed into white, solid 1536-well plates at 3uL/well in 0.1M triethanolamine (TEA) buffer, pH 8.0, containing final concentrations of 5 mM MgCl2, 0.01% Tween20, 0.5 mM fructose-6-phosphate (F6P) and 0.1mM ATP. Then, 23 nL of compounds or DMSO were delivered to each well using a pin tool. One uL T. brucei PFK (0.1M TEA, 0.01% Tween20, 0.1% bovine serum albumin (BSA) and 1.25nM PFK, final concentrations) was then dispensed, and plates were incubated at room temperature for 45 min. The luminescent detection reagent, ADP-Glo (Promega), was then added in two steps: the first reagent, ADP-Glo (which converts remaining uncatalyzed ATP), was added at 2.5uL/well and incubated for ten minutes at room temperature, and the second component, Kinase Detection reagent (which converts ADP to ATP as a substrate for luciferase-based luminescence), was added immediately after at 5uL/well, followed by one final ten minute room temperature incubation. The plates were measured on a ViewLux plate reader for luminescent signal using a clear filter with a one second exposure. The %Activity was determined from the corrected luminescence values. As no specific T. brucei PFK inhibitors have been identified in the literature, 1x (1.25nM) and 0x PFK enzyme controls (untreated) were included to normalize %Activity of identified inhibitors; 0x enzyme values corresponded to 100%Activity (full inhibition), while 1x PFK enzyme values were used to normalize 0%Activity (no inhibition). Concentration-response curves were fitted to the signals arising from the resulting luminescence. […]
For the molecule `CCCCCCCCCCCCCC(=O)OC(C)C`, the “activity change, negative = inhibition” value was 2.38%.
To `NC(N)=NN=C(/C=C/c1ccc([N+](=O)[O-])o1)/C=C/c1ccc([N+](=O)[O-])o1` belongs -13.2%; to `Cc1cccc(C)c1NC(=O)c1ccccc1C(=O)O`, -8.38%; to `C[C@@H](O)[C@H]1C(=O)N2C(C(=O)O)=C(S[C@@H]3CN[C@H](CNS(N)(=O)=O)C3)[C@H](C)[C@H]12`, -7.61%.
To `Cc1cc2c(OCC(CNC(C)(C)C)OC(=O)c3ccccc3)cccc2[nH]1` (stereo not given) belongs -8.13%; to `CCCCCCCC/C=C\CCCCCCCCN`, -4.74%.
On to `O=c1[nH]c(=O)n([C@H]2C[C@H](O)[C@@H](CO)O2)cc1F`, for which the “activity change, negative = inhibition” value is -0.481%.
With `O=C(O)C(Cc1cc(I)c(O)c(I)c1)c1ccccc1` (stereo not given) the figure was 20%; with `COc1ccc(-c2cc(C(F)F)nn2-c2ccc(S(N)(=O)=O)cc2)cc1F`, -1.48%.
As to `O=C(CN1CCN(Cc2ccc3c(c2)OCO3)CC1)N1c2ccccc2Sc2ccccc21`, the “activity change, negative = inhibition” value is -9.63%.
On to `CC[C@H](c1ccc(O)cc1)[C@@H](CC)c1ccc(O)cc1`, for which the “activity change, negative = inhibition” value is -1.92% [at 24.3 µM].
With `CC(=O)NO`, the “activity change, negative = inhibition” value is -3.76%.
On to `C=CCN1CCc2nc(N)sc2CC1`, for which the “activity change, negative = inhibition” value is -13.7%.
To `COc1ccccc1N1CCN(CCCCNC(=O)c2ccc(-c3ccc(C(C)=O)cc3)cc2)CC1` belongs 5.32%; to `Clc1cccc(C(c2ccc3nc[nH]c3c2)n2ccnc2)c1` (stereo not given), 4.08%; to `CC(=O)Nc1ccc(OC(=O)c2ccccc2OC(C)=O)cc1`, -4.2%.
With `C#C[C@]1(O)CC[C@H]2[C@@H]3CCC4=Cc5oncc5C[C@]4(C)[C@H]3CC[C@@]21C` the figure was 5.94%; with `O=C(c1ccc(F)cc1)C1CCN(CCn2c(=S)[nH]c3ccccc3c2=O)CC1`, 3.74%; with `CCN(CC)CCOc1ccc2c(c1)C(=O)c1cc(OCCN(CC)CC)ccc1-2`, 2.35%.
To `CCCCN=C(N)N=C(N)N` belongs -0.147%.
`Nc1ccc(C(=O)NCC(=O)O)cc1`: the “activity change, negative = inhibition” value was -1.2% [at 24.3 µM].
With `CN(C)C(=O)Nc1ccc(Cl)c(Cl)c1` the figure was -16.2%; with `CC(C)[N+](C)(C)CC(O)COc1cccc2ccccc12` (stereo not given), -1.2%; with `CN1CCN(c2cc3c(cc2F)c(=O)c(C(=O)O)cn3-c2ccc(F)cc2)CC1`, 4.2%.
As to `CC(=O)OCC(=O)[C@H]1CC[C@H]2[C@@H]3CCC4=CC(=O)CC[C@]4(C)[C@H]3CC[C@]12C`, the “activity change, negative = inhibition” value is 0.512%.
With `Cc1cc(C)cc(OCC2CNC(=O)O2)c1` (stereo not given) the figure was 9.48%.
With `O[C@@H](c1cc(C(F)(F)F)nc2c(C(F)(F)F)cccc12)[C@H]1CCCCN1` the figure was 3.87%.
For `CC(=O)N[C@@H](CCC(=O)O)C(=O)O`, the “activity change, negative = inhibition” value was 1.62%.
To `CCC(CC)(CC(=O)Nc1cccc(/C=C/c2nc(C3CCC3)cs2)c1)C(=O)O` belongs 0.279%.
To `Cc1cc(CC(=O)O)c(C)n1-c1ccc(Cl)cc1` belongs -6.24%.
For `CCNC(=O)/C=C/c1cccc(Br)c1`, the “activity change, negative = inhibition” value is 0.693%.
Consider `N#CCC(=O)NN`, for which the “activity change, negative = inhibition” value was 9.74%.
To `N=C(N)N1CCc2ccccc2C1` belongs -5.37%; to `CC(=O)Oc1ccc(C)cc1`, -1.49%; to `Cc1ccc2c(Br)cc(Br)c(O)c2n1`, 0%.
On to `O=C(O)P(=O)(O)O`, for which the “activity change, negative = inhibition” value was 1.54%.
Regarding `CCOCCn1c(N2CCCN(C)CC2)nc2ccccc21`, the “activity change, negative = inhibition” value was 7.26%.
In the case of `CCN(CC)CCOc1ccccc1C(=O)CCc1ccccc1`, the “activity change, negative = inhibition” value was -3.17%.
As to `N/C(=N\N=C\c1ccc(Cl)cc1)N/N=C/c1ccc(Cl)cc1`, the “activity change, negative = inhibition” value is -0.284%.
With `Cl/C(=C\n1cncn1)c1ccc(Cl)cc1Cl` the figure was -11.3%.
